Data published in PubChem BioAssay AID1159580 (chemical genetic matrix, 2015).
In all, about 5,500 compounds went through this assay and about 2,000 (36%) were called active. Inconclusive results (about 18%) are left out. Cut-off read from the data, not from the text of the source: active = normalized growth mostly below about 0.91 (no sharp cut-off); inconclusive = no clear call, values can overlap the other calls; inactive = mostly above about 0.92. The list shows a part of the results.

Assay: chemical genetic growth profiling, strain panel (AID 1159580);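 note: tested at 20 µM; growth read once vehicle control cultures reached saturation at 30 °C; 1 = growth at the plate median or of vehicle wells; lower values mean less growth of the strain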
Settings: growth OD
[1] = S. cerevisiae deletion strains, locus YAL013W, strain DEP1, hits give low values
[2] = S. cerevisiae deletion strains, locus YJR075W, strain HOC1, hits give low values
[3] = S. cerevisiae deletion strains, locus YMR307W, strain GAS1, hits give low values
[4] = S. cerevisiae deletion strains, locus YNL322C, strain KRE1, hits give low values
[5] = S. cerevisiae deletion strains, locus YPL055C, strain LGE1, hits give low values
[6] = S. cerevisiae deletion strains, locus YBR229C, strain ROT2, hits give low values
[7] = S. cerevisiae deletion strains, locus YDL101C, strain DUN1, hits give low values
[8] = S. cerevisiae deletion strains, locus YDL134C, strain PPH21, hits give low values
[9] = S. cerevisiae deletion strains, locus YDR150W, strain NUM1, hits give low values
[10] = S. cerevisiae deletion strains, locus YEL061C, strain CIN8, hits give low values
[11] = S. cerevisiae deletion strains, locus YGR078C, strain PAC10, hits give low values
[12] = S. cerevisiae deletion strains, locus YHR030C, strain SLT2, hits give low values
[13] = S. cerevisiae deletion strains, locus YJR043C, strain POL32, hits give low values
[14] = S. cerevisiae deletion strains, locus YKL190W, strain CNB1, hits give low values
[15] = S. cerevisiae deletion strains, locus YLR039C, strain RIC1, hits give low values
[16] = S. cerevisiae deletion strains, locus YLR058C, strain SHM2 (second series), hits give low values
[17] = S. cerevisiae deletion strains, locus YLR085C, strain ARP6, hits give low values
[18] = S. cerevisiae deletion strains, locus YLR262C, strain YPT6, hits give low values
[19] = S. cerevisiae deletion strains, locus YML094W, strain GIM5, hits give low values
[20] = S. cerevisiae deletion strains, locus YMR219W, strain ESC1, hits give low values
[21] = S. cerevisiae deletion strains, locus YMR263W, strain SAP30, hits give low values
[22] = S. cerevisiae deletion strains, locus YNL128W, strain TEP1, hits give low values
[23] = S. cerevisiae deletion strains, locus YNL153C, strain GIM3, hits give low values
[24] = S. cerevisiae deletion strains, locus YNL298W, strain CLA4 (second series), hits give low values
[25] = S. cerevisiae deletion strains, locus YNR030W, strain Alg12, hits give low values
[26] = S. cerevisiae deletion strains, locus YOL006C, strain TOP1, hits give low values
[27] = S. cerevisiae deletion strains, locus YPL241C, strain CIN2, hits give low values
[28] = S. cerevisiae deletion strains, locus YPR135W, strain CTF4, hits give low values

Measured: normalized growth

CN1CCc2cccc(Cl)c2CC1
inactive: [1] 0.986 | S. cerevisiae deletion strains, locus YAL040C, strain CLN3, hits give low values 1 | S. cerevisiae deletion strains, locus YCL061C, strain MRC1 (second series), hits give low values 1.01 | S. cerevisiae deletion strains, locus YDR363W, strain ESC2, hits give low values 1 | S. cerevisiae deletion strains, locus YER002W, strain NOP16, hits give low values 1 | [2] 0.993 | [3] 1.01 | S. cerevisiae deletion strains, locus YNL175C, strain NOP13, hits give low values 1.01 | S. cerevisiae deletion strains, locus YNL197C, strain WHI3, hits give low values 1.01 | S. cerevisiae deletion strains, locus YNL224C, strain SQS1, hits give low values 1 | [4] 1 | S. cerevisiae deletion strains, locus YOR083W, strain WHI5 (second series), hits give low values 1.01 | [5] 0.998

Cc1cccc2c1N(C(=S)Nc1ccccc1Cl)CCC2
inactive: [1] 0.966 | [7] 0.972 | [9] 1.01 | S. cerevisiae deletion strains, locus YGR229C, strain SMI1, hits give low values 0.997 | [13] 0.997 | [16] 0.95 | [21] 0.915 | [22] 0.914 | [4] 0.989 | [25] 0.906 | [5] 0.93 | [27] 0.859
active: [6] 0.821 | S. cerevisiae deletion strains, locus YCL061C, strain MRC1, hits give low values 0.898 | [8] 0.911 | [10] 0.845 | [11] 0.907 | [12] 0.331 | S. cerevisiae deletion strains, locus YHR087W, strain rtc3, hits give low values 0.787 | [2] 0.876 | [14] 0.648 | [15] 0.439 | [17] 0.602 | [18] 0.406 | [19] 0.712 | [20] 0.851 | [3] 0.219 | [23] 0.913 | [24] 0.582 | [26] 0.508 | [28] 0.273

CC(=O)CC(=O)Nc1ccccc1Cl
inactive: [1] 1 | [6] 0.997 | [7] 0.979 | [8] 0.998 | [9] 0.97 | [10] 1.02 | [11] 0.993 | [12] 0.966 | S. cerevisiae deletion strains, locus YJL187C, strain SWE1, hits give low values 0.995 | [13] 0.982 | [2] 1.03 | [14] 1.01 | [15] 0.993 | [16] 1.01 | [17] 0.967 | [18] 1.02 | [19] 1.02 | [20] 0.993 | [21] 0.999 | [3] 0.947 | [22] 0.987 | [23] 1.02 | [24] 1 | [4] 0.992 | [25] 1 | [26] 1.01 | [5] 1 | [27] 0.978 | [28] 0.925 | S. cerevisiae strains, strain wild type, hits give low values 0.971
